Sampled rows, rich in hits. Any-hit rate of the full collection: about 27%.
CYP2C19 act – cytochrome P450 2C19 (human) activation | recombinant CYP2C19, luciferin-H EGE luminescence; active compounds read high; 0 = fully inhibited enzyme, 1 = untreated enzyme | 96,000 tested, under 10 active | AID 1025 | P33261 | activation factor at 5 µM;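 active = activation factor of at least 2 at 5 µM in the primary screen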
Target sequence (P33261 whole entry, looked up): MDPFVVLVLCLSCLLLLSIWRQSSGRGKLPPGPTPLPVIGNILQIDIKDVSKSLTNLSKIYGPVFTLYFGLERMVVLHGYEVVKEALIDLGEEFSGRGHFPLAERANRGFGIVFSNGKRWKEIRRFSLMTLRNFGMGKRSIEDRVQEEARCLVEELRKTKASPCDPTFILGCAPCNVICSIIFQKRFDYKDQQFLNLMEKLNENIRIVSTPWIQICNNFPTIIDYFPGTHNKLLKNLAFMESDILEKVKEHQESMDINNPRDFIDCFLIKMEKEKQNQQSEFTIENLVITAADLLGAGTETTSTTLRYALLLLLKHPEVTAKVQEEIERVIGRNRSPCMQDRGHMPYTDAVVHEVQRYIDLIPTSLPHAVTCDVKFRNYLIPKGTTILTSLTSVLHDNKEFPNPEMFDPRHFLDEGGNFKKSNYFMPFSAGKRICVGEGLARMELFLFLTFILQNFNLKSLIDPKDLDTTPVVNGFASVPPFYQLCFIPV
sEH inh – inhibitors of human soluble epoxide hydrolase | recombinant human sEH enzymatic activity assay | P34913 | actives 0.34% (n = 91,000) | inhibition, % at 2 µM; in the data active = inhibition above about 80%
CYP2C9 activ – increases human cytochrome P450 2C9 activity | recombinant CYP2C9, luciferin-H conversion, luminescence; active compounds read high; factor 1 = untreated enzyme, 0 = blocked | activation factor at 5 µM | actives 1.4% (n = 96,000);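 active = activation factor of 2 or more for CYP2C9 at a 5 µM dose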
CYP2C9 inh – inhibitors of human CYP2C9 | inhibition, % at 5 µM | P11712 | CYP2C9 Supersomes, luciferin-H conversion, luminescence | AID 777 | actives 20% (n = 96,000);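 active = blocking of liver enzyme CYP2C9 beyond about 50% at 5 µM, limit read from the data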
sEH activator – soluble epoxide hydrolase (human) activation; activation, % at 2 µM; actives 0.04% (n = 91,000); AID 717; purified human sEH enzymatic activity, activator screen; in the data active = activation above about 37%
CYP2C19 inhib – human CYP2C19 inhibition; P33261; CYP2C19 Supersomes, luciferin-H EGE luminescence, 30 min; inhibition, % at 5 µM; actives 21% (n = 96,000); AID 778;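 active = CYP2C19 inhibition above a set limit at 5 µM in the primary screen, cut at about 50% in these data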
Hits are given with their value; . = inactive; / = not tested or not shown.

SMILES | CYP2C19 act | sEH inh | CYP2C9 activ | CYP2C9 inh | sEH activator | CYP2C19 inhib
Cc1ccc(S(=O)(=O)NC(CC(=O)NCC2CCCO2)c2ccco2)cc1 (stereo not given) | . | . | . | . | . | .
COc1ccc(-c2oc(NC(=O)CCl)c(C#N)c2-c2ccc(OC)cc2)cc1 | . | . | . | 96.2 | . | 54.3
Cc1ccc(C(=O)Nc2nc(=O)n(C(=O)c3ccccc3Cl)s2)cc1 | . | . | . | 94 | . | 66
CCOC(=O)CCNC(=O)Nc1ccc2nc(C)n(Cc3cccc(Cl)c3)c(=O)c2c1 | . | . | . | 81 | . | 62
O=C(NC1CCCCC1)C(c1ccncc1)N(Cc1ccc2c(c1)OCO2)C(=O)c1cnsn1 (stereo not given) | / | . | / | / | . | /
CC(C)Cc1cc(C(=O)Nc2ccc(F)cc2F)no1 | . | / | . | . | / | .
CN(C)C(/C=C/Nc1ccc(F)cc1F)=C(C#N)C#N | . | / | . | . | / | .
O=C(CN1CCCCC1)Nc1ccc(S(=O)(=O)NC2CCCCC2)cc1 | . | / | . | 72 | / | .
CC(=O)Nc1nc2n(n1)C(c1ccccc1)C=C(c1ccccc1)N2 (stereo not given) | . | / | . | . | / | .
Cc1ccc(NC(=O)c2ccc(CSc3nnnn3C)cc2)cc1 | . | . | . | . | . | .
Nc1cc(N)nc(SCC(=O)Nc2ccc(Br)cc2Cl)n1 | . | / | . | 56 | / | 74
Cc1ccc(-c2ccc(/C=N\NC(=O)C3C(=O)NCC3c3ccccc3)o2)cc1Cl (stereo not given) | . | . | . | 50.1 | . | .
COc1ccc(OC)c(NS(=O)(=O)c2ccc(NC(=O)C3COc4ccccc4O3)cc2)c1 (stereo not given) | . | . | . | . | . | 57
CCc1nc(N)c(C#N)c(-c2ccncc2)c1C | . | . | . | 72.7 | . | 99.8
COc1cc(C2C(C#N)=C(N)N(c3cccnc3)C3=C2C(=O)CCC3)ccc1O (stereo not given) | . | . | . | . | . | .
O=C(OCn1ncc(Cl)c(Cl)c1=O)c1ccc(C(F)(F)F)cc1 | . | . | . | . | . | 83.1
Cc1ccc(NC(=O)CSc2nc3c(c(=O)[nH]2)CCC3)cc1C | . | / | . | 51 | / | .
COC(=O)c1cc(Br)ccc1-c1ccc(/C=N/n2nnnc2N)o1 | . | . | . | . | . | 55.6
O=C(CSc1nnc(CNc2ccccc2)o1)N1CCN(C(=O)c2ccco2)CC1 | / | . | / | / | . | /
O=C(C1CCCN(S(=O)(=O)c2cnc[nH]2)C1)N(CCc1ccccc1)Cc1ccccc1 (stereo not given) | . | . | . | . | . | 74
CCn1c(O)c(C=Nc2ccccc2)n(-c2ccccc2)c1=S | . | . | . | . | . | .
CCOc1cc(S(=O)(=O)N2CC=C(c3ccc(F)cc3)CC2)c(OCC)cc1-n1cnnn1 | . | . | . | 93 | . | .
CCOc1ccc2nc(SCC(=O)NC3CCS(=O)(=O)C3)[nH]c2c1 (stereo not given) | . | . | . | . | . | .
Cc1nc(-n2nnc3ccccc32)c2c3c(sc2n1)CCCC3 | . | . | . | 59 | . | 55
CCn1ncc(C2=NOC(C(=O)Nc3ccc(C)cc3)C2)c1C (stereo not given) | . | . | . | . | . | .
SMILES | CYP2C19 act | sEH inh | CYP2C9 activ | CYP2C9 inh | sEH activator | CYP2C19 inhib
CC1CCN(S(=O)(=O)c2cccc(C(=O)O)c2)CC1 | . | . | . | . | . | .
COc1cccc(NC(=O)COc2ccc(S(=O)(=O)NC(C)C)cc2)c1 | / | . | / | / | . | /
COc1ccccc1C(c1nnnn1C(C)(C)C)N1CCN(C(=O)c2ccco2)CC1 (stereo not given) | . | . | . | . | . | .
CS(=O)(=O)N1CCN(C2CCN(Cc3ccccc3)CC2)CC1 | . | . | . | . | . | .
CC(C)(C)C(=O)CN1C(=O)C2(OCCO2)c2ccccc21 | . | . | . | . | . | .
COc1ccc(S(=O)(=O)Nc2cc(C)c(O)cc2C(C)C)cc1 | . | . | 2.4 | . | . | 99
Cc1noc(/C=C/N(C)C)c1S(=O)(=O)N1CCCC(C(=O)N2CCc3ccccc32)C1 (stereo not given) | / | . | / | / | . | /
C1=CC2CC1CC2CN1CCN(c2ccccc2)CC1 (stereo not given) | . | / | . | . | / | 66
COC(=O)Cn1c(C)nc2ccccc21 | . | . | . | . | . | .
CC1CCc2c(sc3nc(SCC(=O)NCc4ccco4)nc(N)c23)C1 (stereo not given) | . | . | . | 61 | . | .
CS(=O)(=O)c1ccc(Sc2nc3ccccc3[nH]2)c([N+](=O)[O-])c1 | . | . | . | 79 | . | 91
O=C(CCCSc1nc(-c2ccco2)cc(C(F)(F)F)n1)NCC1CCCO1 (stereo not given) | / | . | / | / | . | /
CC1(C)Cc2c(C#N)c(SCC(=O)c3ccccc3)nc(N3CCCC3)c2CO1 | / | . | / | / | . | /
CCOC(=O)N1CCN(Cc2nc(N)nc(Nc3ccc(OC)cc3)n2)CC1 | . | . | . | . | . | .
Cc1cc(C(=O)Nc2ccccc2C#N)n(-c2ccccc2)n1 | . | . | . | 57 | . | .
CC(C)(C)C(=O)Nc1ccc(C(=O)NNC(=O)Cc2ccccc2)cc1 | . | . | . | . | . | .
CCOC(=O)N1CCN(C(=O)CSc2ncnc3ccccc23)CC1 | . | . | . | . | . | .
C=CCOc1cccc(C2C(C(=O)c3ccc(C)o3)=C(O)C(=O)N2c2nccs2)c1 (stereo not given) | . | . | . | . | . | .
CCCCN1CC(C(=O)NC2CCCCC2)CC1=O (stereo not given) | . | . | . | . | . | .
COC(=O)C1=C(C)N(c2ccc(C)cc2)/C(=C/c2cccs2)C1=O | . | . | . | . | . | .
Cc1cccc(N(CC(=O)NCC2CCCO2)C(=O)CCC(=O)Nc2cc(C)on2)c1 (stereo not given) | . | / | . | 52 | / | .
O=S(=O)(NC1CCCC1)c1ccccc1Cl | / | . | / | / | . | /
Cc1ccc(S(=O)(=O)N2CCC(C(=O)NNS(=O)(=O)c3ccc(Cl)cc3)CC2)cc1 | . | . | . | . | . | .
Cc1ccc2nc3c(cc2c1)c(NC(=O)c1cccnc1)nn3C | . | / | . | 58 | / | .
CCCNc1nc(Nc2ccc(C)cc2)nc(N2CCCC2)n1 | . | . | . | . | . | .
SMILES | CYP2C19 act | sEH inh | CYP2C9 activ | CYP2C9 inh | sEH activator | CYP2C19 inhib
CCCn1c(CNc2ccccc2O)nc2ccccc21 | . | . | . | . | . | 51.1
O=C(CC1Oc2ccccc2NC1=O)NCc1ccccc1 (stereo not given) | . | / | 2 | . | / | 66
O=C(NC1CCCC1)C(c1cccs1)N(Cc1ccco1)C(=O)c1csnn1 (stereo not given) | . | . | . | . | . | .
COc1ccc(Cl)cc1Nc1nc(N)nc(C(F)(F)F)n1 | . | . | . | . | . | .
CN1CCN(CCCNC(=O)c2cc3c(-c4ccc(Cl)cc4)nn(C)c3s2)CC1 | . | . | . | . | . | .
Cc1cc(NC(=O)CSc2ccc3nnc(-c4cccnc4)n3n2)no1 | . | . | . | . | . | .
Cc1cccc(OCC(=O)NNC(=O)Nc2cccc(Cl)c2)c1C | . | . | . | . | . | .
CCOC(=O)CSc1nnc2n(C3CCCCC3)c(=O)c3c4c(sc3n12)CCCC4 | . | / | . | 63 | / | 54
O=C(NCc1nnc(SCC(=O)N2CCC(Cc3ccccc3)CC2)o1)c1ccccc1F | . | . | . | 71.5 | . | .

From PubChem
